Cardio protect = cardioprotection against H2O2-induced cell death, primary screen, uHTS, H9c2 cells, ATPLite luminescence. H9c2 cardiomyocytes, H2O2 injury protection, 2 h. AID 588492, 2011. protection from H2O2 cell death, % at 20 µM. actives 0.63% (n = 360,000);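 active = compounds giving at least 50% protection of heart cells from peroxide-induced death in the single-dose screen, raw or plate-pattern-corrected value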;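 note: 0% = DMSO wells with peroxide and 100% = DMSO wells without peroxide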
PHOSPHO1 inh = PubChem AID 1565; actives 1.1% (n = 290,000); inhibition, % at 13.3 µM; recombinant PHOSPHO1, absorbance phosphatase assay; in the data active = inhibition above about 60%
Target sequence (Q8TCT1 whole entry, looked up): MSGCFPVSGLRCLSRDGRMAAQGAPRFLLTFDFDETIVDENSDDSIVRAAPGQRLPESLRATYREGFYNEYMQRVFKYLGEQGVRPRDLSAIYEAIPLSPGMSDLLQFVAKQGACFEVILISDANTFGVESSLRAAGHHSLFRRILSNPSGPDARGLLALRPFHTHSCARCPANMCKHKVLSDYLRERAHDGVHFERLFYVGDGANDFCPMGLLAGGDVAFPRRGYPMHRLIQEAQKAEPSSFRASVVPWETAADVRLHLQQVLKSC
ALR inh = inhibitors of human ALR sulfhydryl oxidase, primary screen, biochemical, H2O2 detection, HRP-luminol luminescence, single point; purified ALR, DTT oxidation; inhibition, % (no concentration beside the values); actives 3.8% (n = 290,000); AID 485317, 2010;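 active = mean replicate inhibition above about 79%, with every replicate also reaching it, limit read from the data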
M18AAP inhibitor = PfM18AAP inhibitors, malaria aminopeptidase, primary screen, biochemical, QFRET, recombinant enzyme | inhibition, % at 7.35 µM | actives 1.2% (n = 290,000) | H-Glu-NHMec fluorogenic cleavage | M18 aspartyl aminopeptidase (Plasmodium falciparum 3D7);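 active = inhibition above the campaign mean inhibition over all tested compounds plus 3 SD, cut at about 28% in these data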;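 note: 0% = plate median of test compound wells and 100% = 2 mM ZnCl2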
PfG6PD inh = PfG6PD enzyme inhibitors, primary screen, biochemical, fluorescence intensity, uHTS; AID 504690, 2011; glucose-6-phosphate dehydrogenase-6-phosphogluconolactonase (Plasmodium falciparum 3D7); PfGluPho enzyme, NADPH resazurin-diaphorase fluorescence; inhibition, % at 20 µM; actives 0.78% (n = 350,000);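 active = inhibition reaching at least a set limit at 20 µM in the primary screen, cut at about 59% in these data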;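 note: 0% = DMSO wells with substrate and 100% = DMSO wells lacking glucose-6-phosphate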
An asterisk follows results filed as active; . = no result shown. A selection: hits, their analogues and other compounds. The true share with any hit is near 5.6%.

SMILES	Cardio protect	PHOSPHO1 inh	ALR inh	M18AAP inhibitor	PfG6PD inh
COCc1[nH][nH]c(=O)c1C=Nc1ccc(Oc2ccccc2)cc1	2	21	99*	4	28
CSCCC(=O)N1C(C)CCCC1C(=O)O (stereo unspecified)	5	23	-1	-6	2
CN(CC1COc2ccccc2O1)C(=O)c1ccc(N(C)C)cc1 (stereo unspecified)	-5	11	89*	-11	11
Cc1oc(-c2ccc(Cl)cc2)nc1CS(=O)CC(=O)NCc1ccccc1 (stereo unspecified)	0	15	99*	6	-6
O=c1c2cc(Br)ccc2[nH]c(=S)n1Cc1ccccn1	3	3	93*	-9	-2
C=CCOc1cccc(C2C(C(=O)c3cc4ccccc4o3)=C(O)C(=O)N2c2cc(C)on2)c1 (stereo unspecified)	6	12	-12	11	-13
Nc1ccc(-c2cc(N)n(-c3ccccc3)n2)cc1	-2	-8	93*	3	13
Cc1ccc(CNC(=O)CCc2nnc(Cc3ccc(-c4ccccc4)cc3)o2)o1	-8	50	97*	-3	5
Cc1ccc(N2CCN(S(=O)(=O)N3CCCCC3)CC2)cc1Cl	-5	-11	-2	-3	-4
O=C(c1cc(COc2ccc(F)cc2Cl)on1)N1CCCC(c2ccccc2)C1 (stereo unspecified)	-5	43	-3	-2	-12
CCCCn1c2c(c(=N)c3c1CCC3)CCC2	-33	95*	-5	5	-8
CCS(=O)CCSc1nc2ccccc2s1 (stereo unspecified)	1	34	99*	8	4
CN1CCN(c2ccc(NC(=O)c3ccc(Cl)cc3)cn2)CC1	5	16	94*	2	-21
O=C(NCC1CCCO1)c1ccc2c(c1)N(Cc1ccccc1)CCS2 (stereo unspecified)	4	44	99*	10	12
CCN(C(=O)CSC1=Nc2ccccc2C2CC=NN12)C1CCS(=O)(=O)C1 (stereo unspecified)	16	-10	-4	4	1
Cc1nc(C(F)(F)F)ccc1C(=O)N1CCC(C)(C(=O)NS(=O)(=O)C2CC2)C1 (stereo unspecified)	2	.	.	.	.
COc1ccc(NC(=O)C2CCC(CNc3c(N4CCOCC4)c(=O)c3=O)CC2)cc1Cl (stereo unspecified)	3	27	-5	-5	-2
CC(C)(C)NC(=S)Nc1ccc(Nc2ccccc2)cc1	-9	24	99*	18	8
CCOC(=O)C1CCN(C(c2cc3ccc(C)cc3[nH]c2=O)c2nnnn2C2CCCCC2)CC1 (stereo unspecified)	12	92*	.	-2	2
CS/C(=N\S(=O)(=O)c1cccs1)NC(=O)CSc1nc2ccccc2s1	1	100*	98*	-68	1
Cc1onc(-c2ccccc2)c1C(=O)NC(=S)NNC(=O)c1ccc(O)cc1	34	16	51	20	-23
CCOc1ccc(NC(=O)c2ccc(NC(=O)Cc3n[nH]c(=O)c4ccccc34)cc2)cc1	25	38	-1	-2	7
CCOC(=O)c1c(-c2cccs2)csc1NC(=O)c1ccco1	-2	6	-9	0	3
S=C(NCCCN1CCOCC1)Nc1ccc(-c2nc3ccccc3[nH]2)cc1	-20	-51	98*	18	22
COc1ccc(S(=O)(=O)N2CCC(C(=O)Nc3ccccc3N3CCCC3)CC2)cc1OC	6	26	97*	14	-5
SMILES	Cardio protect	PHOSPHO1 inh	ALR inh	M18AAP inhibitor	PfG6PD inh
CN(C)c1ccc(CNc2ccccn2)cc1	0	.	98*	4	3
COc1ccc(S(=O)(=O)N2CCC(NC(=O)Nc3ccc(C)cc3)CC2)cc1	-1	60*	25	5	1
O=C(N/N=C/c1ccco1)c1cc(-c2cccs2)[nH]n1	-1	-1	18	-2	12
CC(C)c1ccc(NC(=O)CSc2nnc(CN3CCOCC3)n2C)cc1	0	32	98*	-1	-27
Cc1ccc(NCC(=O)N/N=C/c2cccc(Oc3ccccc3)c2)cc1	-10	3	.	6	5
COc1ncnc2c1ncn2CCCN(C)Cc1ccco1	2	.	.	.	2

Bioassay records from PubChem BioAssay.
